Source: publication PMC7862700, “An all-to-all approach to the identification of sequence-specific readers for epigenetic DNA modifications on cytosine”

Columns and labels:
Assay in all cases: DAPPL (digital affinity profiling via proximity ligation, sequencing); 10 mM Tris-HCl pH 7.5, 50 mM NaCl, 1 mM DTT, 4% glycerol, room temperature, 30 min; GST-TFs on glutathione beads, 16-mer random dsDNA library, 0.1% formaldehyde crosslink after washing; high values mean tight binding
[1] = molecular target: T1, FEV (Homo sapiens, UniProt Q99581 1-238); conditions: protein: recombinant; tags: N-terminal GST; dsDNA, one strand shown
T1 sequence: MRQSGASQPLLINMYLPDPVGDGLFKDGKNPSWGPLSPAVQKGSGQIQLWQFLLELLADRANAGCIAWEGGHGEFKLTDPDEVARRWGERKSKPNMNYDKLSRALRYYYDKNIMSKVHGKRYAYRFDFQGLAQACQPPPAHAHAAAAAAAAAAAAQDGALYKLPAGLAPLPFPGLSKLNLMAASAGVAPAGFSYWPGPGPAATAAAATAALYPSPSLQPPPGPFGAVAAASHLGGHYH
How it was run: (§1)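 Binding signal is each hexamer's read frequency for a factor divided by its frequency in the tag-only sample. The factors were GST-fused human transcription factors from yeast, captured on glutathione beads, DNA-barcoded and pooled with that sample. Pools were incubated with 200 nmole of a random double-stranded 16-mer DNA library in Tris/NaCl/DTT/glycerol buffer at room temperature for 30 min, then washed, crosslinked with 0.1% formaldehyde, proximity-ligated with BsaI/T4 ligase (1 h, 37 °C), PCR-amplified and sequenced on an Illumina NextSeq500.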

[2] = molecular target: ETV5 (Homo sapiens, UniProt P41161 1-510); conditions: protein: recombinant; tags: N-terminal GST; dsDNA, one strand shown
How it was run: as §1

[3] = molecular target: HSF1 (Homo sapiens, UniProt Q00613 1-529); conditions: protein: recombinant; tags: N-terminal GST; chain copies: 3; dsDNA, one strand shown
How it was run: as §1

[4] = molecular target: T2, SPIC (Homo sapiens, UniProt Q8N5J4 1-248); conditions: protein: recombinant; tags: N-terminal GST; dsDNA, one strand shown
T2 sequence: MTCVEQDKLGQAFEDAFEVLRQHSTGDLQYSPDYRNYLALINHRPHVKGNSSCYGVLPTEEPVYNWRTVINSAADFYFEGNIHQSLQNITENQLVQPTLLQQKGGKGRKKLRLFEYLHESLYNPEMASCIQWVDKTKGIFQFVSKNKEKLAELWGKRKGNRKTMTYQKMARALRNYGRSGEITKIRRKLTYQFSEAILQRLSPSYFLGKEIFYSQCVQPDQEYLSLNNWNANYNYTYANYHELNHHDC
How it was run: as §1

[5] = molecular target: ELF4 (Homo sapiens, UniProt Q99607 1-663); conditions: protein: recombinant; tags: N-terminal GST; dsDNA, one strand shown
How it was run: as §1

[6] = molecular target: T3, ELK4 (Homo sapiens, UniProt P28324-2 1-405); conditions: protein: recombinant; tags: N-terminal GST; dsDNA, one strand shown
T3 sequence: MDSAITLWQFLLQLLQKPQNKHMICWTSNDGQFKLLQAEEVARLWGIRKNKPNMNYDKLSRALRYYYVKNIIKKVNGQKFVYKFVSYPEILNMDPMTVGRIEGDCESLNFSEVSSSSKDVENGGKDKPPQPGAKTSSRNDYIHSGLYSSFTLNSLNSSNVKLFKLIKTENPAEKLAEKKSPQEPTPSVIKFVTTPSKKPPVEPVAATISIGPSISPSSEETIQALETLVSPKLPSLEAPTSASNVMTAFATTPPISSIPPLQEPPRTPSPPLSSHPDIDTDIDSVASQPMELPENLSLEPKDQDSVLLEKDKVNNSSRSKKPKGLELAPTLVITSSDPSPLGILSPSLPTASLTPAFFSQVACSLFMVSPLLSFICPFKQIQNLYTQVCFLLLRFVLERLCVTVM
How it was run: as §1

[7] = molecular target: T4, ETV2 (Homo sapiens, UniProt O00321 1-342); conditions: protein: recombinant; tags: N-terminal GST; dsDNA, one strand shown
T4 sequence: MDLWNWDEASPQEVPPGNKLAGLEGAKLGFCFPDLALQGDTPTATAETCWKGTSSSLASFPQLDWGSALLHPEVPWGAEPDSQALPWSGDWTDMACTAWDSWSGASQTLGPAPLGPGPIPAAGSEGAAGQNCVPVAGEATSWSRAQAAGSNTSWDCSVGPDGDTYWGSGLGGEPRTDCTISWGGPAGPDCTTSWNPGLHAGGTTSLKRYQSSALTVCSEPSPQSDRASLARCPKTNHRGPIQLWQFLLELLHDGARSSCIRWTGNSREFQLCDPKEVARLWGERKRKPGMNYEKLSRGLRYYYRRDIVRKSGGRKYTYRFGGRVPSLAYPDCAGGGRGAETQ
How it was run: as §1

[8] = molecular target: T5, ELF3 (Homo sapiens, UniProt P78545 1-371); conditions: protein: recombinant; tags: N-terminal GST; dsDNA, one strand shown
T5 sequence: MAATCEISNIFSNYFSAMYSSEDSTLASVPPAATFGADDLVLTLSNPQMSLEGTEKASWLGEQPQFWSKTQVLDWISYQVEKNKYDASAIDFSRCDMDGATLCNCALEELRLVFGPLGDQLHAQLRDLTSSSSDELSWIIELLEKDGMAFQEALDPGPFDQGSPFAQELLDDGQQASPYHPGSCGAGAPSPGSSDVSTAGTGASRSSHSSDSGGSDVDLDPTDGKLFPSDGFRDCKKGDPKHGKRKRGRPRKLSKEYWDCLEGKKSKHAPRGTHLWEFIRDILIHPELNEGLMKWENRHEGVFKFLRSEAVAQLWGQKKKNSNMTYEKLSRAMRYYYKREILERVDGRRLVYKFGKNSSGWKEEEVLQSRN
How it was run: as §1

[9] = molecular target: CRX (Homo sapiens, UniProt O43186 1-299); conditions: protein: recombinant; tags: N-terminal GST; dsDNA, one strand shown
How it was run: as §1

[10] = molecular target: ETV1 (Homo sapiens, UniProt P50549 1-477); conditions: protein: recombinant; tags: N-terminal GST; dsDNA, one strand shown
How it was run: as §1

[11] = molecular target: T6, ERF (Homo sapiens, UniProt P50548 1-548); conditions: protein: recombinant; tags: N-terminal GST; dsDNA, one strand shown
T6 sequence: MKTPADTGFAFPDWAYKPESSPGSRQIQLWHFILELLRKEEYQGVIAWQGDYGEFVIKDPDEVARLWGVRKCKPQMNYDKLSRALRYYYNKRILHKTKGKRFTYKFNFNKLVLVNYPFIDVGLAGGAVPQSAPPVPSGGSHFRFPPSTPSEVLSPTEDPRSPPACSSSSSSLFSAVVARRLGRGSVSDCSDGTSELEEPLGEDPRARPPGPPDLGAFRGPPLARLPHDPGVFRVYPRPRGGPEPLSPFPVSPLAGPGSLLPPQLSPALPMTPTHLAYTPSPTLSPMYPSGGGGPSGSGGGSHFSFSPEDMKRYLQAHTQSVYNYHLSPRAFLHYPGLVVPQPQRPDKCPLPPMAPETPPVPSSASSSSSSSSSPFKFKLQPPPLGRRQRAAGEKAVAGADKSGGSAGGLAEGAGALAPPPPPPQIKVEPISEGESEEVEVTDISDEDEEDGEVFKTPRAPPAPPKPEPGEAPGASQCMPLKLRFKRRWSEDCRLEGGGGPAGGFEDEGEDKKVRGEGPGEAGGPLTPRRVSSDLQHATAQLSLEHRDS
How it was run: as §1

[12] = molecular target: T7, ETV3L (Homo sapiens, UniProt Q6ZN32 1-361); conditions: protein: recombinant; tags: N-terminal GST; dsDNA, one strand shown
T7 sequence: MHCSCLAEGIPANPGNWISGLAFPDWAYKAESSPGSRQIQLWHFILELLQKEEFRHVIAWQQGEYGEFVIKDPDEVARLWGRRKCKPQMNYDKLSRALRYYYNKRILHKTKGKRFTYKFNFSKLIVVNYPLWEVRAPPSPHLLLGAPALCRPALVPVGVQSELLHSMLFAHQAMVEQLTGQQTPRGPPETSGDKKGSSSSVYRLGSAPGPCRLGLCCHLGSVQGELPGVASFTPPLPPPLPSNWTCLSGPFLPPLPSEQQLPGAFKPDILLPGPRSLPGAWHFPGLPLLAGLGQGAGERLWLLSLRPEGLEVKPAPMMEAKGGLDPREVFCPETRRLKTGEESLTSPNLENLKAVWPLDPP
How it was run: as §1

[13] = molecular target: T8, ETS2 (Homo sapiens, UniProt P15036 1-469); conditions: protein: recombinant; tags: N-terminal GST; dsDNA, one strand shown
T8 sequence: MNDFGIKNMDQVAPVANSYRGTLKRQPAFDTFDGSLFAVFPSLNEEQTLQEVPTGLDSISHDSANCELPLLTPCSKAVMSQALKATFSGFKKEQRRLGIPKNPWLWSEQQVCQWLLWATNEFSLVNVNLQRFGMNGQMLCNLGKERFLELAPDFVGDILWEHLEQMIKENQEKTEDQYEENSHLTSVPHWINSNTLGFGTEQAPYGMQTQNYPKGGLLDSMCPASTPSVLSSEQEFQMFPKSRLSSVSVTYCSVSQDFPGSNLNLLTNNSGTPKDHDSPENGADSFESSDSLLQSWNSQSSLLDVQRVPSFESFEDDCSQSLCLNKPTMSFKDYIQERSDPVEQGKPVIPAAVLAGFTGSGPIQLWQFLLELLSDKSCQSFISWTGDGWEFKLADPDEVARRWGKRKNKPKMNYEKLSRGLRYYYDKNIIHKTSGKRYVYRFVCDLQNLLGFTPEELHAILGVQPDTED
How it was run: as §1

[14] = molecular target: T9, SPDEF (Homo sapiens, UniProt O95238 1-335); conditions: protein: recombinant; tags: N-terminal GST; dsDNA, one strand shown
T9 sequence: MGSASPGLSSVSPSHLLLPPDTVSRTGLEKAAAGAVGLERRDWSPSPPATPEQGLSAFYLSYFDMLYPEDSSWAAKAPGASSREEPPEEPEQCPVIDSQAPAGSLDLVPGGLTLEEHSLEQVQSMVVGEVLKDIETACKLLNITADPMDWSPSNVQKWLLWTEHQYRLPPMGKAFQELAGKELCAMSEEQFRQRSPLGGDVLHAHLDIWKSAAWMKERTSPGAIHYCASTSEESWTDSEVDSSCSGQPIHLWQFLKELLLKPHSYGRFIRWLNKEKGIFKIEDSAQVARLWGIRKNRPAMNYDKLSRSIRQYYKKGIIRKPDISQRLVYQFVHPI
How it was run: as §1

[15] = molecular target: T10, ETV7 (Homo sapiens, UniProt Q9Y603 1-341); conditions: protein: recombinant; tags: N-terminal GST; dsDNA, one strand shown
T10 sequence: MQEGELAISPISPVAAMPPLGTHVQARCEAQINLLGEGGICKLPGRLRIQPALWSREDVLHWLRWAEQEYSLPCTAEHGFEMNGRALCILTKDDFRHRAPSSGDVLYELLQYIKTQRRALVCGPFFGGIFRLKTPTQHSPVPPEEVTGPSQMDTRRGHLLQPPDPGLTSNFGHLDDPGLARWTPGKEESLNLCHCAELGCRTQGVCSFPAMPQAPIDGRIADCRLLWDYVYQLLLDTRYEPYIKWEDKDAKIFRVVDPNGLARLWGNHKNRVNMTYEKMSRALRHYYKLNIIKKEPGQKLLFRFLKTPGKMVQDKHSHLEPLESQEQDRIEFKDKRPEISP
How it was run: as §1

[16] = molecular target: T11, ELF5 (Homo sapiens, UniProt Q9UKW6-2 1-255); conditions: protein: recombinant; tags: N-terminal GST; dsDNA, one strand shown
T11 sequence: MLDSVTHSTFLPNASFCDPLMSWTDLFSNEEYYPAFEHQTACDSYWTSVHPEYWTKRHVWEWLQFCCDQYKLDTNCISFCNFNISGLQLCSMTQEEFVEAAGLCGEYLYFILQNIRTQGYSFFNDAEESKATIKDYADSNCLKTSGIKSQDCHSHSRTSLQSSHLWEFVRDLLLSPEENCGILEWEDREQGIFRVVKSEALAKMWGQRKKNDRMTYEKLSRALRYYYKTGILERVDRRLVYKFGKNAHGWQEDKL
How it was run: as §1

[17] = molecular target: T12, ETV3 (Homo sapiens, UniProt P41162-2 1-143); conditions: protein: recombinant; tags: N-terminal GST; dsDNA, one strand shown
T12 sequence: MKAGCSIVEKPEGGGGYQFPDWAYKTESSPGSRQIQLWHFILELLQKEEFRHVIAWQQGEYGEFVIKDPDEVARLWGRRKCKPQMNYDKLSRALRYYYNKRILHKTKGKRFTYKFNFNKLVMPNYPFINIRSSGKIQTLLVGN
How it was run: as §1

[18] = molecular target: ETV6 (Homo sapiens, UniProt P41212 1-452); conditions: protein: recombinant; tags: N-terminal GST; dsDNA, one strand shown
How it was run: as §1

Chain of HSF1 (Q00613 whole entry): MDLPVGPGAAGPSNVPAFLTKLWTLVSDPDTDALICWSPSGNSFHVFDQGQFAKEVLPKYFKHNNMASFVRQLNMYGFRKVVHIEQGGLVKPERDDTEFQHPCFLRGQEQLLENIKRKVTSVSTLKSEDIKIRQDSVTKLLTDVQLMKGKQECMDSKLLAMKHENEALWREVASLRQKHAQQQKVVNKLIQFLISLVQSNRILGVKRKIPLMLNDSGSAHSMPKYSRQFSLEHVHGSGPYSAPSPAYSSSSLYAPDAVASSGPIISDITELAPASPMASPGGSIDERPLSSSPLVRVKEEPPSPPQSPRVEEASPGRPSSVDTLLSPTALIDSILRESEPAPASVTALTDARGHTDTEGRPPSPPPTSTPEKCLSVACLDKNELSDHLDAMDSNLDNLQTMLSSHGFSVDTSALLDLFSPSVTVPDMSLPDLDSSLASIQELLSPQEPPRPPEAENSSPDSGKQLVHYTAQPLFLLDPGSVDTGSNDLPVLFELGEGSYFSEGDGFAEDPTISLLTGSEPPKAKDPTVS
Chain of ELF4 (Q99607 whole entry): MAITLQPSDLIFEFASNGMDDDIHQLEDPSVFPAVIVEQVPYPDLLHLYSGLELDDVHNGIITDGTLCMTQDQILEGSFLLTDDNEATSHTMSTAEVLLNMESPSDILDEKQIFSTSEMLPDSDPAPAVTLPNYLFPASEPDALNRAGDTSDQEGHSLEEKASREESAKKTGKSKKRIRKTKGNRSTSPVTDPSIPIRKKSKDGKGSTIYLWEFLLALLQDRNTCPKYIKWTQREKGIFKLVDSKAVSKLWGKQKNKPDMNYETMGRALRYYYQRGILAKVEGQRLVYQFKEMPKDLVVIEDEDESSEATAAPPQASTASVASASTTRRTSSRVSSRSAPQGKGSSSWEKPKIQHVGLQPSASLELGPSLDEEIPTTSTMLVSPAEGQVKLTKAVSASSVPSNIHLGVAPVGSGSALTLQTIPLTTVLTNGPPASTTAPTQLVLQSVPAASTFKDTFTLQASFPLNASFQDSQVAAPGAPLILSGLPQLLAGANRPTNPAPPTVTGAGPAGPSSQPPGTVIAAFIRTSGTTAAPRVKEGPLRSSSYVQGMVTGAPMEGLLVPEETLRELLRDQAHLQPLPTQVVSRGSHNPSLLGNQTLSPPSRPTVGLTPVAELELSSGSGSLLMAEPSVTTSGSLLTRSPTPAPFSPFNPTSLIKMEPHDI
Chain of ETV5 (P41161 whole entry): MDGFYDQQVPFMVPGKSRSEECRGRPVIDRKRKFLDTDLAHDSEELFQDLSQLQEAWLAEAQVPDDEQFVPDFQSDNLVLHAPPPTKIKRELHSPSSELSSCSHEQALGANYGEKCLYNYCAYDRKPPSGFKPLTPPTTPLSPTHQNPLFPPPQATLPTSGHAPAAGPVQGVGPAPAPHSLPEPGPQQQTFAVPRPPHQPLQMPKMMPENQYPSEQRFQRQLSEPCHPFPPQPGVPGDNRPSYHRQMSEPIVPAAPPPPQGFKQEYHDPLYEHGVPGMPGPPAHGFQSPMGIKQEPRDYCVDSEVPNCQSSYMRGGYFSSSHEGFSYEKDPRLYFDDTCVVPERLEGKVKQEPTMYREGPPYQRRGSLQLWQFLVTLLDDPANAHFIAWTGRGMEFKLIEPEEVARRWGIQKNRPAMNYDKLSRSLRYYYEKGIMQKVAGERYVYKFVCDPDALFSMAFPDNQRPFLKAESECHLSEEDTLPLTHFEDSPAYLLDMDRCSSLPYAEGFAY
Chain of ETV6 (P41212 whole entry): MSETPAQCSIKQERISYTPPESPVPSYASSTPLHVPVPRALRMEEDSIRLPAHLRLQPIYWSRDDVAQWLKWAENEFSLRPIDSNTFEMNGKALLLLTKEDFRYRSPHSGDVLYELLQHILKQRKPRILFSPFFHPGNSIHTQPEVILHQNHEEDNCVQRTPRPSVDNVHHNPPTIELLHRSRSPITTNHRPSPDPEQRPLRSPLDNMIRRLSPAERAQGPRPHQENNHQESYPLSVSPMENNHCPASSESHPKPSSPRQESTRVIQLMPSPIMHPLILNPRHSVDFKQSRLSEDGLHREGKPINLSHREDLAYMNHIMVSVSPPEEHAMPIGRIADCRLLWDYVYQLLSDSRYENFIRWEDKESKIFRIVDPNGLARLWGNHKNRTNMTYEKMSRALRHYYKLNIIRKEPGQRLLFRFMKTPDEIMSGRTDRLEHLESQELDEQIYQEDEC
Chain of ETV1 (P50549 whole entry): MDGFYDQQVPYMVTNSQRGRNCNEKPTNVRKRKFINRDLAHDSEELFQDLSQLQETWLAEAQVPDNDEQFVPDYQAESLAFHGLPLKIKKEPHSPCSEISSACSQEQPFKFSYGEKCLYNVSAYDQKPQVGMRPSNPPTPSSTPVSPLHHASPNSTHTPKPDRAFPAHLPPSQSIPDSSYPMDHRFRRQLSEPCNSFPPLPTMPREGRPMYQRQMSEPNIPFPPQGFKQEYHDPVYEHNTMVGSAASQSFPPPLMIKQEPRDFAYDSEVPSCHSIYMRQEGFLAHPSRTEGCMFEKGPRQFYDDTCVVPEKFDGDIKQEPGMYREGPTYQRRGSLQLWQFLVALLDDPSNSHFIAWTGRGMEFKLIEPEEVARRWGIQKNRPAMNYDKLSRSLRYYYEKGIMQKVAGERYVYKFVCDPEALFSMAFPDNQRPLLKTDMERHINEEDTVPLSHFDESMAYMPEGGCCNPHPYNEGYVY
Chain of CRX (O43186 whole entry): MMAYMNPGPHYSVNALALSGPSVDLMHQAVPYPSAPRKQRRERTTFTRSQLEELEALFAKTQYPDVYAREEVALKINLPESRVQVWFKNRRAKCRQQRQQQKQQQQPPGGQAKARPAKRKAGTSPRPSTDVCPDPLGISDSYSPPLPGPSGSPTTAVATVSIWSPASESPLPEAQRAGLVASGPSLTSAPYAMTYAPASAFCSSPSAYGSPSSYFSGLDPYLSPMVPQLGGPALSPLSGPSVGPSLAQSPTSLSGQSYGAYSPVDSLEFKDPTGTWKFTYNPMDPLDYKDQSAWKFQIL

With ATTTAG the binding signal [1] was 1.08 fold enrichment (6-mer frequency, TF over GST control), the binding signal [2] was 1.06 fold enrichment (6-mer frequency, TF over GST control) and the binding signal [3] was 1.37 fold enrichment (6-mer frequency, TF over GST control). For the same sequence, the binding signal [4] was 1.2 fold enrichment (6-mer frequency, TF over GST control), the binding signal [5] was 1.05 fold enrichment (6-mer frequency, TF over GST control) and the binding signal [6] was 1.17 fold enrichment (6-mer frequency, TF over GST control). The binding signal [7] was 1.3 fold enrichment (6-mer frequency, TF over GST control), the binding signal [8] was 1.17 fold enrichment (6-mer frequency, TF over GST control) and the binding signal [9] was 1.66 fold enrichment (6-mer frequency, TF over GST control). For the same sequence, the binding signal [10] was 1.11 fold enrichment (6-mer frequency, TF over GST control), the binding signal [11] was 1.22 fold enrichment (6-mer frequency, TF over GST control) and the binding signal [12] was 1.15 fold enrichment (6-mer frequency, TF over GST control). For the same sequence, the binding signal [13] was 1.07 fold enrichment (6-mer frequency, TF over GST control), the binding signal [14] was 1.13 fold enrichment (6-mer frequency, TF over GST control) and the binding signal [15] was 1.07 fold enrichment (6-mer frequency, TF over GST control). For the same sequence, the binding signal [16] was 1.04 fold enrichment (6-mer frequency, TF over GST control), the binding signal [17] was 1.12 fold enrichment (6-mer frequency, TF over GST control) and the binding signal [18] was 1.21 fold enrichment (6-mer frequency, TF over GST control).
